PubChem BioAssay AID1845225 (National Center for Advancing Translational Sciences (NCATS), 2023)
Results filed as inconclusive are left out. The source made the active and inactive calls. Calls follow the shape of the dose curve; as a rule, active = well fitted curve in the direction sought with a large enough effect; inconclusive = small, poorly fitted or top-dose-only effect, or effect the other way, or another doubt; inactive = no such curve, though single readings can be large or run the other way.

Assay: Confirmatory redox qHTS assay for identification of artifact compounds.
Conditions: Amplex Red/HRP redox cycling with DTT, fluorescence; series mostly up to 39 µM
Source text: PI: Alexander Tropsha Ph.D. UNC Eshelman School of Pharmacy University of North Carolina, Chapel Hill, North Carolina Hits from high-throughput screening (HTS) of chemical libraries are often false positives due to their interference with the assay detection technology. In response to this problem, we generated the largest publicly available library of chemical liabilities and developed a free webtool to predict HTS artifacts, both of which are described herein. More specifically, we generated, curated, and integrated HTS datasets for thiol reactivity, redox activity, and luciferase (firefly and nano) activity. Using these curated datasets, we developed and validated several Quantitative Structure-Interference Relationship (QSIR) models to predict nuisance behavior. […] These models were employed for virtual profiling of the National Center for Advancing Translational Science's (NCATS) in-house library, and 256 compounds for each assay were selected for the experimental validation of nuisance behavior. The BA for these external predictions ranged from 58 to 78% for compounds within the applicability domains of the models. […] The models developed in this study, along with aggregation models previously developed by our group (SCAM Detective) were implemented in "Liability Predictor," an online tool which may be used as part of chemical library design or for triaging HTS hits. Both the models and the curated datasets are publicly available at https://liability.mml.unc.edu/.
PROTOCOL TABLE SEQUENCE No. (e.g., 1, 2, 3, etc.); […] (e.g., Cells, Incubation, Reagent, etc.); VALUE; DESCRIPTION. 1; Reagent; 3 uL; Amplex Red and HRP mixture. 2; Compounds and control; 16 nL; Kalypsis pin tool (Wako USA) equipped with a 1536-well pin head. 3; Incubation; 15 min. 4; Reagent; 1 uL; […]. 5; Incubation; 30 min. 6; Detection; Fluorescence, ViewLux microplate reader, 525 nm excitation, 598 nm emission. NOTES (numbers refer to Sequence numbers above) 1. 3 uL of a mixture containing Amplex Red (25 uM final concentration) and horseradish peroxidase (HRP; 250 mU/mL final concentration) in assay buffer (HBSS) was dispensed into all wells of a 1536-well assay plate (solid-bottom black plate; Greiner Bio One, Monroe, NC). 2. […] 3. 15 min. incubation at room temperature protected from light. 4. 1 uL of DTT (prepared fresh; final concentration 250 uM) was dispensed for a final assay volume of 4 uL. 5. Plates were centrifuged (121xg, 15 seconds) and incubated for 30 minutes at room temperature protected from light. 6. Samples were read for fluorescence (Ex/Em = 525(20)/598(25) nm) on a ViewLux CCD imager (PerkinElmer). Data were normalized to DMSO (0% activity) and DA3003 (10 uM final concentration; 100% activity) and the resulting percent inhibition data were fitted to a 4-parameter Hill equation using NCATS in-house software.

outcome, inactive:
CCOc1ccc(C(=O)N2CCC(c3nc(-c4ccc(S(=O)(=O)N5CCCC5)cc4)no3)CC2)cc1
CC1(C)S[C@@H]2[C@H](NC(=O)C3(N)CCCCC3)C(=O)N2[C@H]1C(=O)O
O=C(NCCC1=CCCCC1)c1ccc2c(c1)N(Cc1cccc(Cl)c1)C(=O)c1ccccc1S2=O (stereo not given)
CCC(CC)c1nn2c(=O)cc(COc3ccc(NC(=O)c4ccccc4C)cc3)nc2s1
Cc1ccc(C)c(N2CCN(S(=O)(=O)c3cc(Br)cc4c3N(C(=O)C3CC3)CC4)CC2)c1
COC(=O)c1c(SC)nc2ccccc2c1OCc1ccc(Br)cc1
CN1C(C(=O)Nc2ccc(F)cc2F)=CC(c2cccs2)=NS1(=O)=O
O=C(CCC(=O)N1CCSc2ccccc21)Nc1ccc(Cl)cc1
Cc1ccc(OCCn2c(CCNC(=O)OC(C)(C)C)nc3ccccc32)cc1
COc1ccc(CCNC(=O)c2cc(=O)[nH]c3ccc(S(=O)(=O)N4CCCCC4)cc23)cc1OC
Cc1ccc(OCCn2c(CCNC(=O)c3c(F)cccc3F)nc3ccccc32)cc1
O=C1c2oc3ccc(F)cc3c(=O)c2C(c2cccc([N+](=O)[O-])c2)N1CCCN1CCOCC1 (stereo not given)
COc1cc2c(NC3CCN(C)CC3)nc(N3CCN(C)CC3)nc2cc1OCCOCCN(C)C
COc1cc2c(NC3CCN(C)CC3)nc(N3CCCN(C)CC3)nc2cc1OCC1CCCNC1 (stereo not given)
Cc1ccc(NC(=O)c2ccc3c(c2)NC(=O)c2ccccc2S3)cc1
Cc1cccc(N2CCN(CCCNC(=O)c3nnc(Cc4c(F)cccc4Cl)o3)CC2C)c1 (stereo not given)
Cc1ccc(Cl)cc1N1C(=O)N(Cc2ccc(C#N)cc2)c2ccccc2S1(=O)=O
O=C1C2C3CCCC3=C3CCCC3C2C(=O)N1c1ccc(Cl)cc1 (stereo not given)
CC1=C(/C=C/C(C)=C/C=C/C(C)=C\C(=O)O)C(C)(C)CCC1
COC(=O)c1ccccc1NC(=O)[C@H]1O[C@@H]2OC(C)(C)O[C@@H]2[C@H]2OC(C)(C)O[C@H]21
O=C(NCCc1csc(-c2cccc(F)c2)n1)C(=O)Nc1cc(F)ccc1F
CCOC(=O)Cc1cccc(-c2cc(CCCCCCc3ccc(O[C@H]4O[C@H](COC(C)=O)[C@@H](OC(C)=O)[C@H](OC(C)=O)[C@@H]4OC(C)=O)c(-c4cccc(CC(=O)OCC)c4)c3)ccc2O[C@H]2O[C@H](COC(C)=O)[C@@H](OC(C)=O)[C@H](OC(C)=O)[C@@H]2OC(C)=O)c1
O=C(CN1C(=O)CCn2nc(-c3ccccc3)cc21)NCc1ccc(F)cc1
CC(C)Oc1ccc(CNC(=O)Cc2ccc(NC(=O)N3CCSc4ncccc43)cc2)cc1
O=C(CSc1nc(-c2ccccc2)[nH]c1-c1ccc(F)cc1)NC1CCCC1
COc1ccc(NC(=O)N(Cc2nnc3n2CCCCC3)c2ccc(OC)c(Cl)c2)cc1
O=C(Nc1cccc(Br)c1)N1CCC(CN2CCCCC2)CC1
O=C(Nc1onc2c1CCCC2)c1ccc(Cl)cc1
COc1cc2c3cc1OCc1c(O)c(OC)cc4c1C(Cc1ccc(cc1)Oc1cc(ccc1O)CC3N(C)CC2)N(C)CC4 (stereo not given)
FC(F)(F)c1ccccc1-c1nc(NCC23CC4CC(CC(C4)C2)C3)c2ccccc2n1
COc1ccc(C(CNC(=O)c2oc3cc(C)c(C)cc3c2C)N2CCCCC2)cc1 (stereo not given)
O=C1c2ccccc2C(=O)N1c1cnc2ccccc2c1
CC(NC(=O)CSc1nc(-c2ccccc2F)nc2cc(=O)[nH]n12)c1nc2ccccc2n1C (stereo not given)
CC(C)=CCC/C(C)=C/C=O
COc1ccc(N2CC(NC(=O)c3ccco3)CC2=O)cc1 (stereo not given)
CCc1ccc(CN2C(=O)c3ccccc3C2C(=O)NCCc2ccc(OC)c(OC)c2)cc1 (stereo not given)
Cc1cc2c(s1)c1cnn(Cc3cc(F)c(Cl)cc3Cl)c(=O)c1n2C
CC(=NCc1ccccc1)c1ccccc1O
Clc1ccccc1CNc1ncnc2nc[nH]c12

Redox activity vs DA3003, inactive:
CC(C)C[C@H](N)C(=O)N[C@H](C(=O)N[C@H](C(=O)N[C@@H](Cc1ccc(O)cc1)C(=O)N1CCC[C@H]1C(=O)N[C@@H](Cc1c[nH]c2ccccc12)C(=O)N[C@H](C(=O)N[C@@H](CCC(N)=O)C(=O)N[C@@H](CCCN=C(N)N)C(=O)O)[C@@H](C)O)C(C)C)C(C)C -0.687% [at 4.35 µM]
